Hits are enriched below; roughly 5.4% of the tested compounds scored in any of these assays.
CSC inhib: blocks cancer stem cells. cancer stem cell-like cells viability, luminescence. inhibition, % at 7.5 µM. actives 1.1% (n = 300,000). AID 2717; in the data active means inhibition above about 75%; tested in HMLE shEcad cells
Beta apoptosis: blocks beta cell apoptosis; INS-1E cytokine-induced death, ATP luminescence, 48 h; percent of positive-control rescue, neutral wells zero; protection from apoptosis, % (no concentration beside the values); actives 0.8% (n = 300,000);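 active means Every replicate reaches about 75%, or at least half do and their mean reaches it too, limit read from the data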;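 further: 0% = cytokine-treated negative control wells and 100% = positive control rescue; higher means more ATP so stronger rescue from cytokine killing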
SKKanGAS inh: SKKanGAS growth inhibition. S. pyogenes SKKanGAS, kanamycin growth, BacTiter-Glo, 6 h. inhibition, % at 7.5 µM. actives 1.3% (n = 300,000);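 active means mean replicate score, as percent of positive control median, at least 50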;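 further: strain carries kanamycin resistance gene driven by streptokinase promoter and grows in 40 µg/ml kanamycin; loss of luminescence reflects streptokinase promoter inhibition or plain growth inhibition; 0% = median of DMSO wells and 100% = positive control at its reference dose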
Mdm2-MdmX inh: human Mdm2/MdmX binding inhibition; O15151+Q00987; SaOS-2 split-luciferase Mdm2/MdmX complementation, luminescence; inhibition, % at 8 µM; actives 3% (n = 330,000);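 active means inhibition of at least 50% at 8 µM in the primary screen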
Calb FLC: affects C. albicans growth with fluconazole; C. albicans CaCi-2 (fluconazole-resistant clinical isolate) + fluconazole, Alamar Blue growth, 48 h; growth inhibition, % (test concentration not listed); actives 0.57% (n = 300,000); AID 1979;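 active means growth inhibition above about 58% in most replicates, limit read from the data, passing the limit was not always enough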;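 further: all wells also contain fluconazole at 8 µg/ml as a sub-toxic cotreatment; 0% = median of DMSO wells and 100% = median of geldanamycin control wells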
MPTP inh: permeability transition pore inhibition | isolated mouse mitochondria, Ca2+ swelling absorbance, 30 min | inhibition, % at 10 µM | actives 1.4% (n = 360,000);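 active means inhibition of 50% or more, scaled per plate between neutral and stimulator controls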;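 further: 0% = DMSO wells given calcium and 100% = 1 mM EGTA wells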
The depositor's hits bear a star.

For COC(=O)c1ccc2c(=O)n(CCCCCC(=O)O)c(=O)[nH]c2c1 the results were CSC inhib 3, Beta apoptosis -2, SKKanGAS inh 3, Mdm2-MdmX inh -22, Calb FLC -10 and MPTP inh -1.
CN(C)CCCCNCCCNC(=O)/C=N\O was read as CSC inhib -4, Beta apoptosis -10, SKKanGAS inh -2, Mdm2-MdmX inh 0, Calb FLC 22 and MPTP inh -2.
Screening CCOc1ccc(/C=N/Nc2cc(N3CCOCC3)ncn2)c(O)c1 returned MPTP inh -1.
For c1ccc(-c2noc(-c3ccccc3-c3ccccc3)n2)cc1 the results were CSC inhib 9, Beta apoptosis 1, SKKanGAS inh 75*, Mdm2-MdmX inh 11, Calb FLC 1 and MPTP inh 2.
Screening Cc1nc2c(-c3ccccc3)c[nH]n2c(=O)c1Cc1ccccc1 returned CSC inhib 13, Beta apoptosis 39, SKKanGAS inh 71*, Mdm2-MdmX inh 49, Calb FLC -4 and MPTP inh 0.
Screening Cc1ccccc1C(=O)NNC(=S)NC(=O)c1ccccc1 returned CSC inhib -6, Beta apoptosis 11, SKKanGAS inh 48, Mdm2-MdmX inh 28, Calb FLC 98* and MPTP inh 49.
Screening COc1ccc(CN(C)S(=O)(=O)c2ccc3c(c2)OCCO3)cc1 returned CSC inhib -5, SKKanGAS inh 51*, Mdm2-MdmX inh 5, Calb FLC 11 and MPTP inh 0.
Screening Cc1ccc(S(=O)OCC(=O)Nc2cc(Cl)ccc2N2CCOCC2)cc1 (configuration not stated) returned CSC inhib -6, Beta apoptosis 8, SKKanGAS inh 4, Mdm2-MdmX inh -9, Calb FLC 8 and MPTP inh 2.
Screening COc1nc(N)nc(N)c1NS(=O)(=O)c1ccc(C)cc1 returned CSC inhib -12, Beta apoptosis -3, SKKanGAS inh 1, Mdm2-MdmX inh 20, Calb FLC -4 and MPTP inh 3.
`O=C(CCCOc1ccc(Cl)cc1Cl)NCc1ccncc1` gave CSC inhib -11, Beta apoptosis 0, SKKanGAS inh -8, Mdm2-MdmX inh -5, Calb FLC 5 and MPTP inh -1.
For NS(=O)(=O)c1ccc(Cc2ncc(C(F)(F)F)cc2Cl)s1 the results were CSC inhib -18, Beta apoptosis 1, SKKanGAS inh 1, Mdm2-MdmX inh -15, Calb FLC 5 and MPTP inh -3.
CCOC(=O)C(=CNc1cc(C)ccc1C)C(=O)OCC was read as CSC inhib -6, Beta apoptosis -21, SKKanGAS inh -4, Mdm2-MdmX inh 12, Calb FLC 17 and MPTP inh 2.
Screening COc1cc(OC)cc(C(=O)NNC(=O)c2cc3ccccc3cc2O)c1 returned CSC inhib 32, Beta apoptosis 4, SKKanGAS inh 11, Mdm2-MdmX inh 43, Calb FLC 81* and MPTP inh 0.
Screening COc1ccccc1/C=C/C(=O)NCC(=O)N/N=C/c1cc(Br)ccc1OC returned CSC inhib 21, Beta apoptosis 3, SKKanGAS inh 36, Mdm2-MdmX inh 33, Calb FLC -5 and MPTP inh -4.
For O=C(NC(=S)N(CCc1ccccc1)CCc1ccccc1)c1ccco1 the results were CSC inhib 26, Beta apoptosis 15, SKKanGAS inh 82*, Mdm2-MdmX inh 43, Calb FLC -25 and MPTP inh 4.
Cc1c(CCC(=O)O)c(=O)oc2c(C)c(OCc3cc4c(cc3Cl)OCO4)ccc12 was read as CSC inhib 3, Beta apoptosis -5, SKKanGAS inh 67*, Mdm2-MdmX inh -19, Calb FLC 9 and MPTP inh 18.
Screening O=C(NC(=S)Nc1ccc(NC(=O)c2cccs2)cc1)c1ccco1 returned CSC inhib -1, Beta apoptosis 0, SKKanGAS inh -3, Mdm2-MdmX inh -29, Calb FLC 2 and MPTP inh 1.
Cc1cccc(C)c1OCC(=O)NNC(=S)NC(=O)C1CC1 was read as CSC inhib 12, Beta apoptosis 32, SKKanGAS inh 95*, Mdm2-MdmX inh 26, Calb FLC 76* and MPTP inh -1.
O=C(c1cc2ccccc2cc1O)N1CCN(c2ccccc2O)CC1 was read as CSC inhib -14, Beta apoptosis -2, SKKanGAS inh inconclusive, Mdm2-MdmX inh 6, Calb FLC 77* and MPTP inh 1.
